Screening data from PubChem.
A selection: hits, their analogues and other compounds. The true share with any hit is near 11%.
PNC assembly inh: blocks assembly of the perinucleolar compartment; activity change (PNC), negative = inhibition, % at 10 µM; PC3M PTB-GFP, PNC prevalence imaging, 16 h; active compounds read low; AID 2417; 140,000 tested, 3.1% active;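 active = readout at or below -70, meaning at least 70% loss of cells showing the perinucleolar compartment, a nuclear body marking cancer cells; inconclusive = readout between -30 and a set limit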
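Read-out is percentage of cells bearing a perinucleolar compartment, from automated 20x imaging of fixed, Hoechst-stained PC3M PTB-GFP cells. Cells were seeded 4 h, then exposed 16 h to compound (23 nl of library stock) in duplicate plates.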
HPGD block: HPGD (human) dehydrogenase inhibition; P15428; purified HPGD, NADH fluorescence kinetic, PGE2 substrate; Potency, µM, usual class: inhibitors; 150,000 tested, 4.3% active; AID 894
Target sequence (P15428 whole entry, looked up): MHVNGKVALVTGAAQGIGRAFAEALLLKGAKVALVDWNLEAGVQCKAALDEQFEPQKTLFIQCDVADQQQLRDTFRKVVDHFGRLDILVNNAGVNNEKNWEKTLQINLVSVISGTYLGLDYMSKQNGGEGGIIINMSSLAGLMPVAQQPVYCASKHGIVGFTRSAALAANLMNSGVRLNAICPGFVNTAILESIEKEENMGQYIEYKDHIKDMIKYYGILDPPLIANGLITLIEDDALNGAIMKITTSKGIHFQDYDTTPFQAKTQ
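NADH formation kinetics: reaction with 30 uM PGE2 and 1 mM NAD+ (final), 20 nM enzyme, Tris-HCl pH 8 with Tween 20, after 15 min compound preincubation at room temperature. Fluorescence change, last versus first of five reads.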
ALDH1A1 block: inhibitors of human aldehyde dehydrogenase 1A1 | P00352 | Purified ALDH1A1, NADH fluorescence, propionaldehyde substrate | Potency, µM (top dose mostly 75.3 µM), most hits filed as inhibitors | 220,000 tested, 7.3% active
Numbers stand for hits; i = inactive; ? = inconclusive; nt = not tested or not shown; [ ] = another dose, or the depositor's remark. Unless noted, calls come from the whole dose curve; as a rule, active = well fitted inhibition curve with a large enough effect (not every such curve was filed as active); inconclusive = small, poorly fitted or top-dose-only effect, or another doubt; inactive = no such curve, though single readings can be large or run the other way.

SMILES	PNC assembly inh	HPGD block	ALDH1A1 block
COc1ccc(CCNC(=O)CSc2ccsc2[N+](=O)[O-])cc1OC	nt	nt	i
CC(=O)Nc1ccc(OS(=O)(=O)c2ccc(C(C)(C)C)cc2)cc1	nt	nt	13µM
FC(F)(F)c1cc(NC(=S)Nc2ccc3ccccc3c2)cc(C(F)(F)F)c1	nt	i	i
Cc1c(-n2c(O)c(C3=c4ccccc4=NC3=O)sc2=S)c(=O)n(-c2ccccc2)n1C	nt	nt	7.9µM
CCS(=O)(=O)N1CCN(S(=O)(=O)c2ccccc2)CC1	i	i	i
Cc1cc(C)nc(SCc2nnc(SCC(=O)Nc3nccs3)n2C)n1	-100.0	i	i
CCN(CC)S(=O)(=O)c1ccc(N2CCCC2)c(NS(=O)(=O)c2ccc(F)cc2)c1	?	i	0.631µM
Cc1ccc(NC(=O)c2ccc(OC(=O)c3ccco3)cc2)cc1	?	i	i
C/C(=N\NC(=O)C1(C)CC1(Br)Br)c1ccc(NC(=O)C2CCC2)cc1 (stereo not given)	i	i	i
Cc1oc(-c2ccccc2)cc1C(=O)Nc1ccccc1	?	i	i
CC[C@H]1NC(=O)c2cc(S(N)(=O)=O)c(Cl)cc2N1	nt	i	i
C/C=C\C[C@@H](C)[C@@H](O)[C@H]1C(=O)N[C@@H](CC)C(=O)N(C)CC(=O)N(C)[C@@H](CC(C)C)C(=O)N[C@@H](C(C)C)C(=O)N(C)[C@@H](CC(C)C)C(=O)N[C@@H](C)C(=O)N[C@H](C)C(=O)N(C)[C@@H](CC(C)C)C(=O)N(C)[C@@H](CC(C)C)C(=O)N(C)[C@@H](C(C)C)C(=O)N1C	nt	i	i
CCCCSc1nc(SCC(=O)NCc2ccco2)c2c3c(sc2n1)COC(C)(CC)C3 (stereo not given)	i	i	22.4µM
COc1ccc(/C=N/NC(=O)C(=O)NCc2cccnc2)cc1	nt	nt	i
COc1cccc(C2C(C(=O)/C=C/c3ccco3)=C(O)C(=O)N2CCN2CCOCC2)c1 (stereo not given)	nt	nt	i
Cc1nn(-c2cccc(Cl)c2)c2c1C(c1ccncc1)C(C#N)=C(N)O2 (stereo not given)	i	i	10µM
CCCN1C(=O)/C(=C/c2ccc(OCC(=O)OCC)cc2)NC1=S	nt	nt	1µM
CC(C)(Oc1ccc([C@@H]2CC2(Cl)Cl)cc1)C(=O)O	nt	i	i
CCCS(=O)(=O)N1CCN(Cc2ccc3c(c2)c2ccccc2n3CC)CC1	i	?	?
CCOC(=O)C1=C(C)NC(=S)NC1c1cc(C)sc1C (stereo not given)	nt	nt	40µM
COCC(=O)N1CCC2(CC1)CCN(C(=O)NC(C)C)CC2	nt	i	?
CCCCNC(=O)/C=C/c1ccc(S(=O)(=O)Nc2ccc(OC)cc2)cc1	nt	nt	i
COC(=O)C1=C(N)Oc2cc(C)n(C)c(=O)c2C1c1ccc(Cl)cc1 (stereo not given)	i	i	i
COc1cc(/C=C/CN2CCN(CCC(C)C)C(CCO)C2)ccc1O (stereo not given)	nt	nt	i
CN(C)c1ccc(CNC(=O)[C@@]2(C)C=C[C@@H](Cc3ccccc3)N2C)cc1	nt	i	20µM
SMILES	PNC assembly inh	HPGD block	ALDH1A1 block
Cc1cccc(N(CC(=O)NCc2ccco2)C(=O)CCC(=O)Nc2nccs2)c1	nt	nt	i
CCOC(=O)CSc1nc(N2CCOCC2)c2c(c1C#N)CC(C)(C)N(C)C2	i	nt	18µM
CSC(=O)NC(=O)NC(=O)c1ccc([N+](=O)[O-])cc1	nt	nt	i
Cc1ccc2c(c1)oc(=O)n2CC(=O)c1ccccc1	nt	nt	i
C/C(=N/NC(=O)CSc1nc2ccccc2n1C)c1ccc(O)cc1	nt	nt	12.6µM
CC1CCCc2sc3ncn(N)c(=N)c3c21 (stereo not given)	nt	nt	i
CS(=O)(=O)n1nc(C(=O)N2CCOCC2)nc1N	i	i	i
CCN1C(=O)C(=O)N(CC(=O)Nc2ccccc2Oc2ccccc2)C1=O	nt	nt	i
O=C(Nc1cccc(C(F)(F)F)c1)C1CCCO1 (stereo not given)	nt	nt	i
COc1ccc(CNC(=O)C(=O)NCCCn2ccnc2)cc1	nt	nt	i
Cc1cccc(NC(=O)C23CCC(C)(C2Br)C3(C)C)c1 (stereo not given)	i	i	i
COc1ccc(CN(C)Cc2ccccc2)c(OC)c1OC	?	i	i
Cc1oc(=O)c(NC(=O)c2ccc(Cl)cc2)cc1C(=O)c1ccccc1	i	31.6µM	3.55µM
Cn1nccc1C(=O)NC(=S)Nc1sc2c(c1C#N)CCCCC2	i	i	?
COc1ccc(S(=O)(=O)N/N=C(/C)c2ccc(Cl)cc2)cc1	i	i	?
Cc1c(NC(=S)Nc2ccccc2C(F)(F)F)cccc1[N+](=O)[O-]	?	nt	22µM
CCOC(=O)c1c(C)nc2ccccc2c1C	?	i	i
S=C(c1ccc(-c2ccc(Cl)cc2Cl)o1)N1CCCC1	nt	nt	4µM
C[C@H]1Cc2c(COc3ccccc3)nc3c(c2CO1)CN(S(=O)(=O)c1ccc2c(c1)OCCN2C)CC3	nt	i	i[13.5 µM]
O=C(NC1CCS(=O)(=O)C1)c1cc(-c2ccccc2)nc2ccccc12 (stereo not given)	nt	nt	i
O=C1c2ccccc2N[C@H](c2cc(Cl)cc(Cl)c2O)N1CCc1ccccn1	nt	i	i[13.5 µM]
CCn1c(SCC(=O)NCc2ccccc2)nc2ccccc2c1=O	i	i	i
Cc1ccc(N2C(=O)CC(NNc3nc4ccccc4s3)C2=O)cc1C (stereo not given)	i	i	i
CSc1ccccc1NC(=O)CN(C)CC(=O)Nc1ccc(N2CCOCC2)cc1	nt	nt	i
S=c1[nH]nc(C2CCCCC2)n1/N=C/c1ccncc1	nt	nt	i
SMILES	PNC assembly inh	HPGD block	ALDH1A1 block
Cc1onc(-c2c(F)cccc2Cl)c1C(=O)N1CCc2ccccc2C1	?	i	i
CC(C)(C)c1ccc(/C=C/C(=O)Nc2nncs2)cc1	i	i	i
CN(C)C(=O)c1nc2ccc(Cl)cn2c1CN1CCCC(OCc2cccnc2)C1 (stereo not given)	nt	nt	i
COc1cc(/C=N/n2c(SC)nnc(C(C)(C)C)c2=O)ccc1O	i	nt	i
Cc1cc(NS(=O)(=O)c2ccc(NC(=O)CCCOc3ccc(Cl)cc3)cc2)no1	i	?	i
CC(C)CN1C(=O)c2ccc(C(=O)Nc3ccccn3)cc2C1=O	i	i	1.1µM
O=C(CSc1nc(O)c(C2CCCCC2)c(=O)[nH]1)N1CCOCC1	nt	nt	i
O=C(Nc1ccccc1)c1ccc(NCc2ccco2)c(S(=O)(=O)N2CCOCC2)c1	-88	i	?
CC(NS(=O)(=O)/C=C/c1ccccc1)C(=O)NCCc1ccc(S(N)(=O)=O)cc1 (stereo not given)	nt	nt	i
CCOC(=O)CSc1nc2c(c(=O)n(C)c(=O)n2C)n1CCCc1ccccc1	?	i	i
S=c1[nH]nc(CSc2nc3ccccc3s2)n1Cc1ccccc1	?	13µM	?
O=C(CCN1CCOCC1)NNC(=S)NC(=O)c1ccccc1	nt	nt	i
COCCNc1nc(C(C)(C)C)nc2c1nnn2Cc1ccccc1Cl	-102	i	i
CNC(=O)CN(C1CCCCC1)S(=O)(=O)c1ccc(OC)c(Cl)c1	i	i	i
COc1ccc(-n2c(=S)[nH]c3cc(C(=O)Nc4ccccc4OC)ccc3c2=O)cc1	?	i	15.8µM
CNC(=O)c1c(N)sc2c1CCCCC2	?	32µM	25µM
Cc1nc(Cl)cc(CS(=O)(=O)c2ccc(Cl)cc2)n1	nt	nt	20µM
Cc1ccccc1Nc1oc(-c2ccccc2)nc1CCc1ccccc1	nt	i	?
COc1ccc(C(=O)/C=C/N(C)C)cc1	-80	25µM	7.9µM
CCc1ccc(CNc2ccc(O)cc2)cc1	i	22.4µM	7.94µM
COc1ccc(/C=C/C2=CC(C)(C)NC(=S)N2)cc1	nt	nt	5.62µM
CCCCCCCC1=Cc2ccccc2C(CC(=O)c2ccccc2)N1C(=O)OC (stereo not given)	nt	i	i[13.5 µM]
